From PubChem BioAssay (NCI) come the findings set out here.

The structures appear in SMILES notation. The panel holds about 83,000 compounds, 20% with a hit somewhere; the sample as a whole holds those more often.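 Values shown are percent growth following 48 h exposure of cells in 96-well plates to a single concentration of compound; below 10 was considered active.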 A number with no mark means an inactive call. Calls of active or inactive are those of the source.

For this test, the system named is HCT-116 colon. The test can be described thus: NCI-60 one-dose screen, 48 h (100 = growth as untreated, 0 = no growth, -100 = all killed). The conditions noted are these: 10 µM unless noted.
`O=S(=O)(NCCNc1nccc(-n2cnc3ccccc32)n1)c1ccc(Br)cc1`: the growth was 99.8%. The same measure for `NS(=O)(=O)c1ccc(Nc2nc(N/N=C/c3ccccn3)nc(Nc3ccccc3)n2)cc1`: -30% (active).

Regarding `NC(N)=Nc1ccc(Oc2cccc(Nc3ccc(Br)c(C(F)(F)F)c3)c2)cc1`, the growth was -25% (active). Regarding `O=c1[nH]c2ccccc2cc1CSc1ccccc1Nc1nccc(-c2ccc(Cl)cc2)n1`, the growth is 100%. The same measure for `COc1ccccc1C(=O)Nc1cccc2c1C(=O)C(=O)C=C2`: 99%. The same measure for `CCO/C=N/C1=C(C#N)C(c2ccc(F)cc2)c2sc3c(C)cccc3c2O1` (centres undefined): 6.05% (active); for `O=C(NNc1nc2cc(F)ccc2n2c(CN3CCCC3)ccc12)c1cnccn1`: 11.1%; for `COc1cc(-c2nn(C(C)(C)C)cc2-c2ccnc(NCCCNS(=O)(=O)c3ccccc3)n2)ccc1Cl`: 59.9%. Take `O=C(NCc1ncc[nH]1)c1ccc(-c2nc3ccc4[nH]ncc4c3c3c2CCCC3)cc1`: the growth is -4.57% (active). The same measure for `O=C(NNc1nc2cc(F)ccc2n2c(CO)ccc12)c1cnccn1`: 17.7%; for `O=[N+]([O-])c1cc(/C=N/Nc2nc(N/N=C/c3ccc(Cl)c([N+](=O)[O-])c3)nc(N3CCCCC3)n2)ccc1Cl`: 22%; for `COc1c(N2CC3CCCNC3C2)c(F)cc2c(=O)c(C(=O)N/N=C/c3ccccc3)cn(C3CC3)c12` (centres undefined): 81.1%.

Turning to `O=C(CNc1nc(-c2cccc([N+](=O)[O-])c2)cs1)Nc1cccc(Cl)c1`, the growth is 112%. The same measure for `O=S(=O)(NCCNc1nccc(-n2cnc3ccccc32)n1)c1ccc(C(F)(F)F)cc1`: 40.1%; for `CC(C)(C)c1ccc(C(=O)Nc2sc3c(c2C(N)=O)CC/C(=N\O)C3)cc1`: 10.5%. The same measure for `CC(=O)c1nnn(-c2c(C(=O)n3nc(C)cc3C)sc(=S)n2-c2ccccc2)c1C`: 104%. Consider `CNC(=O)c1c(NC(=O)c2ccccc2C(F)(F)F)sc2c1CCC(=O)C2`, for which the growth is 8.16% (active). Consider `O=C(NNc1nc2cc(F)c(F)cc2n2cccc12)c1cnccn1`, for which the growth is 17.5%. On to `COc1cc(Nc2c(C#N)cnn3cc(-c4cnn(CC(C)(C)O)c4)cc23)ccc1Cl`, for which the growth is 40.2%. The same measure for `CCCCCCCn1cc2c(N[C@H](C)c3ccccc3)ncnc2n1`: 104%; for `O=C(Cn1cc(-c2ccccc2)nn1)Nc1nc(-c2ccc(Cl)cc2)cs1`: 108%. The same measure for `CCOC(=O)C(=O)CC(=O)N1C(=S)NC(=O)C1CC(C)C` (centres undefined): 95.4%.

As to `O=C1Nc2ccccc2/C1=C/c1ccc(CO)n1-c1ccc(Cl)cc1`, the growth is 23.8%. The same measure for `CCO/C=N/C1=C(C#N)C(c2ccc(OC)cc2)c2sc3c(CC)cccc3c2O1` (centres undefined): 24.1%; for `O=C1[C@@H]2Cc3c([nH]c4ccccc34)[C@H](c3c(Cl)cccc3Cl)N2C(=O)CN1C1CCN(CC2CCCCC2)CC1`: 4.3% (active); for `Cc1nn(-c2ccccc2)c2ncnc(N/N=C/c3cccc(O)c3)c12`: 24%. The same measure for `CS(=O)(=O)Nc1cc(-c2ccc3ncc(C#N)c(NCc4cccc(F)c4)c3c2)cnc1Cl`: 4.35% (active). The same measure for `Cc1ccc(-n2cc(/C=C/C(=O)c3ccc(O)cc3)c(-c3ccc(S(C)(=O)=O)cc3)n2)cc1`: 26.6%; for `CC1(C)NCCC[C@]2(C)[C@H]3C/C(=N\O)C4[C@@H]5C[C@@](C)(CO)CC[C@]5(C)CC[C@@]4(C)[C@]3(C)CC[C@@H]12` (some centres undefined): 86.3%. Turning to `C#CCNC1CCC(c2csc(C#C)n2)=C1C` (centres undefined), the growth is 80.9%. The same measure for `NS(=O)(=O)c1ccc(Nc2nc(Nc3ccccc3)nc3nnc(SCC(=O)NC4CCCCC4)n23)cc1`: 99.8%. The same measure for `O=C(CNc1nc(-c2cccc([N+](=O)[O-])c2)cs1)Nc1cccc([N+](=O)[O-])c1`: -8.55% (active); for `O=C(CSc1nc2ccccc2c(=O)n1-c1ccc(Cl)cc1)N/N=C/c1ccc(N2CCCCC2)cc1`: 36.9%. With `O=C(c1ccc(Cl)cc1)C1[C@H](c2ccc(Cl)cc2)[C@@H](c2ccccc2)NC12C(=O)Nc1ccccc12` (some centres undefined), the growth is 26.1%. The same measure for `CC(=O)c1ccc(Nc2nc(SCC(C)C)nc(-c3ccc(F)cc3)c2C#N)cc1`: 108%; for `Fc1ccc(-c2cc3nc(C(Cl)Cl)nc(-c4ccc(F)cc4)n3n2)cc1`: 4.72% (active); for `CNc1ncc2cc(-c3ccc(-c4ncccc4F)cc3Cl)c(=O)n(CC3OCC(N)CO3)c2n1` (centres undefined): 80.2%. The same measure for `C#C[C@]1(O)CC[C@H]2[C@@H]3CC=C4c5sc(-c6ccc7c(c6)OCO7)nc5CC[C@]4(C)[C@H]3CC[C@@]21C`: -9.63% (active). The same measure for `C=CCn1c(SCC(=O)Nc2ccc(C(=O)/C=C/c3ccc(C)cc3)cc2)nnc1-c1c[nH]c2ccccc12`: -2.08% (active).
